From PubChem BioAssay
TR SRC2 fluor cs: counter-screen for TRb-SRC2 inhibitors: fluorescence interference; TRb/SRC2 Texas Red total fluorescence interference; Potency, µM (highest dose often 106 µM), for inactives: top-dose fluorescence change, negative = quenching; hit rate 0.29% among 280,000; AID 1479; active = well fitted curve in either direction with a large enough effect; inconclusive = small, poorly fitted or top-dose-only effect
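Flags fluorescent or light-absorbing compounds by total fluorescence, S + 2P, at 555 nm excitation and 632 nm emission. Mixture: 20 nM Texas Red SRC2 peptide, 0.6 uM human TRb LBD, 1 uM T3, 5% DMSO; compound exposure 5 h at ambient temperature.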
Tau fluor cs: counter-screen for tau fibril formation inhibitors. hit rate 0.93% among 280,000. Potency, µM (highest dose often 57.7 µM), inactives show at the top dose activity change, negative = decrease. tau K18 P301L Alexa594 fluorescence, heparin fibrillization. AID 1463; note: nearly all actives have a fitted effect of over 55% in size
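Human K18 P301L tau (15 uM unlabeled plus 0.24 uM Alexa 594-labeled, final) in 100 mM sodium acetate pH 7 was mixed with compound and 20 uM heparin and incubated 6 hr at 37 C.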
KDM4E inh: JMJD2E (human) inhibition; JMJD2E catalytic domain, FDH-coupled NADH fluorescence (FDH is formaldehyde dehydrogenase); hit rate 1.6% among 230,000; Potency, µM (doses to about 57.1 µM), for inactives: at the highest dose activity change, negative = inhibition, usual class: inhibitors; active = well fitted inhibition curve with a large enough effect, not every such curve was filed as active; inconclusive = small, poorly fitted or top-dose-only effect, or another doubt; inactive = no such curve, though single readings can be large or run the other way;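 note: 0% = wells with enzyme and -100% = buffer wells without enzyme; nearly all actives have a fitted effect of over 50% in size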
TRb SRC2 PPI: inhibitors of human thyroid hormone receptor beta-SRC2 interaction; P10828; TRbeta-SRC2 peptide binding, fluorescence polarization; receptor liganded with 1 µM T3; Potency, µM (series often up to 106 µM), without a hit: top-dose activity change, negative = inhibition, actives largely listed as inhibitors; hit rate 0.065% among 280,000; AID 1469;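 note: plate controls were bound peptide for no effect and peptide without receptor for full effect; nearly all actives have a fitted effect of over 50% in size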
Target sequence (P10828 whole entry, looked up): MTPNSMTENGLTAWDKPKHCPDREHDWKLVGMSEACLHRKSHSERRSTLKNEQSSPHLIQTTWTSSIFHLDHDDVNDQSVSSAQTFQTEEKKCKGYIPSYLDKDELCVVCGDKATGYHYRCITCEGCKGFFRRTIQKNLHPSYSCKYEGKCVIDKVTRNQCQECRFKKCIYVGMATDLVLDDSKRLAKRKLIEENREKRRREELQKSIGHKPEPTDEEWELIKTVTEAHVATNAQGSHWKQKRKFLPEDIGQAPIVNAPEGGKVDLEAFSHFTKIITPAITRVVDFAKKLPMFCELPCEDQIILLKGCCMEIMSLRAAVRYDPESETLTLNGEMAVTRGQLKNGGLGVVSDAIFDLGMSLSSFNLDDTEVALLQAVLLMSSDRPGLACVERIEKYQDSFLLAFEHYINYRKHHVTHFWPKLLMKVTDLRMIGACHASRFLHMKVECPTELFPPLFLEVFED
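Read-out is fluorescence polarization (555 nm excitation, 632 nm emission) of a Texas Red SRC2 coactivator peptide; loss of signal reflects blocked binding to human TRb ligand-binding domain in the presence of 1 uM T3.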
Tau ThT inhib: inhibitors of human tau fibril formation, thioflavin T binding. P10636. recombinant tau K18 P301L (four-repeat tau fragment), heparin-induced fibrillization, ThT fluorescence. Potency, µM (doses to about 57.4 µM), without a hit: at the highest dose activity, negative = inhibition, usual class: inhibitors. hit rate 2.1% among 270,000; note: nearly all actives have a fitted effect of over 55% in size
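Recombinant human tau K18 fragment […] carrying P301L, 15 uM unlabeled plus 0.24 uM Alexa 594-labeled, was fibrillized with 20 uM heparin in 100 mM sodium acetate pH 7 for 6 hr at 37 C; 30 uM ThT fluorescence read after 1 hr.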
Tau FP inhib: tau fibrillization inhibition (FP); hit rate 0.39% among 280,000; AID 1468; K18 P301L tau heparin fibrillization, Alexa594 FP, 6 h; Potency, µM (top dose mostly 57.7 µM), without a hit: at the top dose activity, negative = inhibition, hits mostly inhibitors; note: nearly all actives have a fitted effect of over 55% in size
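Steps: dispense K18 P301L tau (15 uM plus 0.24 uM Alexa 594 tracer, final) in pH 7 sodium acetate; add compound; add heparin (20 uM final); incubate 6 hr, 37 C; add ThT (30 uM final); after 1 hr ambient, read FP.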
Starred values were filed as active, the others as inactive; ? = inconclusive; . = no result shown; ! = not active in a repeat; [ ] = dose if it differs, or a comment. Compounds with a hit are over-represented: about 3.5% of the library has one in this group of screens. Unless noted, calls come from the whole dose curve; as a rule, active = well fitted curve in the direction sought with a large enough effect; inconclusive = small, poorly fitted or top-dose-only effect, or another doubt; inactive = no such curve, though single readings can be large; an effect the other way counts as inactive or inconclusive. Unless noted, % is set by controls: 0 for no effect and ±100 for the full control effect; potency is the fitted concentration of half-maximal effect.

SMILES	TR SRC2 fluor cs	Tau fluor cs	KDM4E inh	TRb SRC2 PPI	Tau ThT inhib	Tau FP inhib
O=C(CC1Sc2ccc(C(F)(F)F)cc2NC1=O)Nc1ccc(Cl)c(C(F)(F)F)c1 (configuration not stated)	-2%	?	.	9%	-5%	11µM*
O=C1C(Cl)=C(Nc2ccccc2)C(=O)c2ccccc21	3%	3.5µM*[quencher]	0%	-7%	3.2µM*	?
Cc1ccc(/C=C/C(=O)c2ccccc2O)cc1	-4%	-20%	-24%	8%	?	12%
O=C(CSc1ccc2c(c1)OCCO2)NCc1ccco1	-3%	-9%	1%	1%	?	-7%
Oc1ccc(C=Nc2ccc(N3CCOCC3)cc2)c(O)c1	-6%	?	?	-1%	16µM*	?
O=C(NCCCCc1ccccc1)C1CC(c2ccccc2[N+](=O)[O-])=NO1 (configuration not stated)	-3%	-16%	-5%	2%	-14%	13%
COc1cc(NC(=O)Nc2ccccc2OC)c(OC)cc1NC(=O)CN1CCCCC1	-3%	?	-1%	8%	?	?
O=[N+]([O-])c1cc(-c2nc(-c3ccco3)no2)ccc1NCc1ccccc1	1%	-11%	.	0%	-12%	4%
Oc1ccc(Cl)cc1-c1cc(-c2ccccc2Cl)[nH]n1	-1%	?	-12%	-3%	-12%	-18%
CCc1ccccc1NC(=O)N1CCCn2nc(C)cc21	-1%	5%	.	4%	8%	0%
CCCC[P+](CCCC)(CCCC)Cc1ccc(NC(=O)[C@@H](Cc2ccc3ccccc3c2)NC(=NC2CCCCC2)NC2CCCCC2)cc1	-2%	-16%	-12%	10%	?	-14%
CCCOCc1cc(CN2CCN(c3ccccc3OC)CC2)c(O)c2ncccc12	-3%	?	.	-1%	?	-1%
O=C1c2ccccc2C(=O)c2c1ccc(C(=O)N1CCCCC1)c2NCCO	1%	-12%	4%	1%	-15%	-2%
COc1ccc(/C=C/C(=O)c2cc3cccc(OC)c3oc2=O)cc1	-4%	-22%	?	-1%	7.1µM*	14%
CCOC(=O)Cc1csc(-n2sc3ccccc3c2=O)n1	-7%	?	10µM*	0%	28µM*	28µM*
Nc1ccc(-c2nc3ccc(N)cc3[nH]2)cc1	-6%	?	?	6%	?	-1%
Cc1ccc(NC(=O)COc2cccc(/C=C3\SC(=S)N(CCC(=O)O)C3=O)c2)cc1Cl	4%	-13%	5%	2%	13µM*	-1%
O=C1CCCc2c1sc1nc3n(c(=O)c21)CCCCC3	-3%	-5%	?	-1%	-7%	5%
COC(=O)c1ccc(NC(=O)N2CCC(CN3CCc4ccccc4C3)CC2)cc1	112µM*[quencher]	-5%	.	-30%	-7%	-6%
O=C(/C=C/c1cccs1)NC(=S)NNC(=O)c1ccccc1O	-4%	?	?	1%	14µM*	6%
Cc1cc(Nc2cccc(Cl)c2)nc2ccc(NC(=O)Cc3c(F)cccc3Cl)cc12	-24%	7.9µM*[quencher]	.	0%	?	-13%
COc1cccc(-c2ccc3c(N)c(C(=O)NCc4ccc(Cl)cc4)sc3n2)c1	-2%	4.5µM*[quencher]	.	-2%	?	10%
Cc1cccc(C(=O)n2nc(-c3ccco3)nc2NCc2ccccc2)c1	4%	-12%	.	-2%	-7%	-3%
CCn1c2ccccc2c2cc(NC(=O)Cc3ccc(S(=O)(=O)N4CCOCC4)s3)ccc21	-2%	7.9µM*[quencher]	0%	-5%	?	13%
Cn1nc(C(=O)Oc2cc(=O)n(C)c3ccccc23)c2ccccc2c1=O	-1%	0%	-24%	-2%	-1%	0%
CCOc1ccc2nc3sc(C(=O)N4CCN(C)CC4)c(N)c3cc2c1	-3%	?	-26%	4%	13µM*	9%
CC(=O)N[C@@H](CS)C(=O)O	?	-13%	25µM*!	7%	?	-10%
COc1ccc(-c2noc(CSc3nc4ccccc4[nH]3)n2)cc1	6%	-3%	.	-2%	4%	-4%
